Compounds with a hit are over-represented: about 7.3% of the library has one in this group of screens.
HCV inhibitor: HCV inhibition; actives 3.4% (n = 340,000); Huh7.5.1 HCVcc-Cre infection, luciferase reporter, 44 h; AID 651820; Potency, µM (doses to about 41.8 µM), most hits filed as inhibitors; active = well fitted inhibition curve with a large enough effect; inconclusive = small, poorly fitted or top-dose-only effect, or another doubt; inactive = no such curve, though single readings can be large or run the other way
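1,000 cells/well; 4 h culture; + compound; + HCVcc-Cre (~0.5 moi); 44 h; luciferase substrate, RT 15 min; read 15 sec.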
Vaccinia mCherry: inhibitors of vaccinia virus infection (mCherry reporter signal); Vaccinia virus mCherry reporter infection, fluorescence; Potency, µM (highest dose often 36.5 µM), usual class: inhibitors; actives 0.63% (n = 310,000); calls by dose curve; tested in A549 cells; note: nearly all actives have a fitted effect of over 35% in size
HCMV inh: human cytomegalovirus inhibition; HFF cells, HCMV-luciferase reporter, 72 h; active compounds read low; activity change, negative = inhibition, % at 57.5 µM; actives 4.5% (n = 410,000); AID 1259415; in the data active = activity change below about -60%; inconclusive = no clear call, values can overlap the other calls; inactive = above about -39%
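Two compound doses tested in HFFs infected with HCMV-luciferase, MOI 1 PFU/cell, 72 h at 37C. Lysate luminescence read with OneGlo; data normalized against buffer-only and 10uM Salinomycin inhibitor controls.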
VACV Venus inh: vaccinia inhibition (Venus reporter); Vaccinia virus Venus reporter expression, fluorescence; Potency, µM (highest dose often 36.5 µM), actives largely listed as inhibitors; actives 0.46% (n = 330,000); calls by dose curve; tested in A549 cells; note: nearly all actives have a fitted effect of over 30% in size
FMDV antiviral: blocks foot and mouth disease virus; FMDV antiviral cell-based qHTS; Potency, µM (doses to about 57.9 µM), usual class: inhibitors; actives 1.2% (n = 410,000); calls by dose curve; tested in HEK293T cells; note: read-out not given here; nearly all actives have a fitted effect of over 45% in size
A number is an active result; – = inactive; ? = inconclusive; · = no result shown; ! = a repeat was not active.

SMILES	HCV inhibitor	Vaccinia mCherry	HCMV inh	VACV Venus inh	FMDV antiviral
COc1cccc2cc(-c3nnc(SCC(=O)Nc4nc(C)cs4)n3C)oc12	13µM	·	–	·	–
Cn1c2ccccc2c(=O)c2ccc(NCCc3cccs3)cc21	11µM	–	–	?	–
COc1ccc(C(=O)NCc2ccc3c(c2)CCN3C(=O)c2ccncc2)cc1	·	–	–	–	–
NC(=O)c1c(NC(=O)c2ccc([N+](=O)[O-])o2)sc2c1CCCC2	?	?	–	–	–
O=C1c2ccccc2/C(=C\c2ccc(Br)nc2)N1c1ccccc1	·	·	–	·	·
Cc1ccc(OCCn2c(C3CC(=O)N(Cc4ccc(F)cc4)C3)nc3ccccc32)c(C)c1 (stereo unspecified)	·	–	-91.6	?	–
CCC(=O)N1c2nc(C(C)C)nn2C2(CCCCC2)[C@@H]2CCCC[C@@H]21	·	–	–	–	?
CN1CCN(S(=O)(=O)c2ccc(NC(=O)Nc3cccc(Cl)c3)cc2)CC1	7.9µM!	·	–	?	–
COc1ccc(NC(=O)CSc2c3c(nc4ccc(Cl)cc24)CCCC3)cc1Cl	·	–	-80	–	?
CN(C)c1ccc(C2C=Cc3ccccc32)c2ccccc12 (stereo unspecified)	·	–	·	–	·
CCc1nc2c(OCc3ccc(Cl)cc3)cccn2c1N(C)C(=O)c1ccco1	·	?	-77	?	28µM
Cc1ccc(-n2nc(C(=O)N(C)c3ccccc3Cl)c3c4ccccc4n(C)c3c2=O)cc1	·	–	–	–	–
COc1ccccc1NC(=O)Cn1c(=O)c(CNc2ccccc2)cc2cc(OC)c(OC)cc21	·	–	–	–	–
Cc1cccc(-n2ncc3c2CCCC3NC(=O)C2=CC(=O)CC(C)(C)O2)c1C (stereo unspecified)	7.08µM	–	-67.6	–	?
Cc1cc(C)c2oc(-c3cccc(NC(=O)COc4ccc(Cl)cc4C)c3C)nc2c1	·	–	·	–	·
CCOc1cc(CNC(=O)CSc2n[nH]c(-c3ccccc3)n2)cc(OCC)c1OCC	·	–	–	–	–
CN(C)c1ncc2nc(-c3ccc(Cl)cc3)c(=O)n(C)c2n1	·	·	·	·	–
O=C(NCc1ccccc1)C1=C[C@H](c2csc3ccccc23)C[C@H](OCc2ccc(CO)cc2)O1	?	–	-61	?	–
CN(c1ccc(OCC(=O)N2CCN(C/C=C/c3ccccc3)CC2)cc1)S(=O)(=O)c1cccs1	11µM	·	-82	·	?
COc1ccccc1NC(=O)Cn1c(=O)n(CC2CCC(C(=O)NCCc3ccccc3)CC2)c(=O)c2ccccc21 (stereo unspecified)	·	–	–	–	–
CCc1ccc(OCCCn2c(CCNC(=O)C3CCCCC3)nc3ccccc32)cc1	·	–	·	–	·
Cc1cc(Cl)ccc1OC(C)C(=O)Nc1ccc(S(=O)(=O)N2CCOCC2)cc1 (stereo unspecified)	11µM	–	–	–	–
O=C(Nc1ccc(NC(=O)c2sc3ccccc3c2Cl)cc1)c1ccco1	?	–	-76	–	?
COC(=O)C1=C(c2ccc(-c3ccccc3)c(F)c2)C[C@@H]2CC[C@H]1N2C(=O)N1CCC(C)CC1	?	–	–	?	–
COc1ccc(Nc2c3c(nc4ccccc24)CCCC3)cc1OC	?	?	–	–	–
SMILES	HCV inhibitor	Vaccinia mCherry	HCMV inh	VACV Venus inh	FMDV antiviral
CCn1c(/C=C/c2ccccc2)nc2ccccc21	7.9µM	–	–	–	–
Brc1ccc(Nc2c3c(nc4nncn24)CCC3)cc1	·	?	–	–	?
Cc1ccc(CNC(=O)CSc2c3c(nc4ccc(Cl)cc24)CCCC3)cc1	·	–	–	–	–
CCC(C)NS(=O)(=O)c1ccc(NC(=O)C(Sc2ccccc2)c2ccccc2)cc1 (stereo unspecified)	?	?	–	?	–
Cc1ccc(NC(=O)C2CCN(S(=O)(=O)c3c(C)noc3/C=C/c3ccco3)CC2)nc1	–	–	-94	–	35µM
O=c1ccn([C@@H]2O[C@H](COS(=O)(=O)O)[C@@H](O)[C@H]2O)c(=O)[nH]1	–	–	-62	–	–
Cc1ccc(NC(=O)c2ccc(CNS(=O)(=O)c3ccc4c(c3)C(C)(C)C(=O)N4C)cc2)cc1F	·	?	–	–	25µM
COc1ccccc1CNC(=O)C/C(C)=N/NC(=O)Cc1ccc(OC)c(OC)c1	–	–	-66	–	–
COC(=O)[C@]12CCCCC=C1N(Cc1ccccc1)C(=O)[C@H](CC(=O)NCc1cccc3ccccc13)C2	·	–	–	–	–
CCOc1ccc(C(=O)NCCS(=O)(=O)N2CCN(c3cccc(Cl)c3)CC2)cc1	·	–	–	–	–
COc1ccc(-c2nc(CS(=O)(=O)CC(=O)NCCc3cc(OC)ccc3OC)c(C)o2)cc1	?	·	-71.2	·	–
CC(=O)N1CCN(C2=Nc3cccc4cccc2c34)CC1	11µM	–	–	–	·

Assay outcomes as filed in PubChem.
